This excerpt belongs to a sample that is enriched for hits.
DT40 TDP1 CPT: DT40-hTDP1 cell growth loss with CPT; chicken DT40 Tdp1-/-;hTDP1 cells + 20 nM CPT, ATP luminescence, 48 h; Potency, µM (top dose mostly 46.2 µM), without a hit: at the highest dose activity change, negative = growth inhibition, actives largely listed as inhibitors; actives 12% (n = 420,000); further: potency means the concentration at half of the fitted maximal effect; nearly all actives have a fitted effect of over 55% in size
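Chicken DT40 Tdp1-/- cells complemented with human TDP1, 400 cells/well, exposed to compounds plus 20 nM camptothecin for at least 48 h at 37 C; viability read as ATP content by CellTiter-Glo luminescence.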
DT40 TDP1 no CPT: qHTS for Inhibitors of human tyrosyl-DNA phosphodiesterase 1 (TDP1): qHTS in cells in absence of CPT | DT40 Tdp1-/- hTDP1 cells, no CPT, ATP luminescence, 48 h | Potency, µM (series often up to 46.2 µM), inactives show top-dose activity change, negative = growth inhibition, actives largely listed as inhibitors | actives 15% (n = 420,000); further: potency means the concentration at half of the fitted maximal effect; nearly all actives have a fitted effect of over 55% in size
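Growth kinetics read by CellTiter-Glo luminescence after ≥48 hr at 37 °C. Cells: DT40 Tdp1-/- stably carrying human TDP1, 400 per well, compound exposure in the absence of CPT (DMSO vehicle).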
HT1080 IDH1KD tx: HT-1080 IDH1 knockdown cell toxicity (counter line) | Potency, µM (series often up to 46.1 µM), without a hit: top-dose activity, negative = toxicity, most hits filed as cytotoxic | HT-1080 IDH1 knockdown viability, ATP luminescence, 48 h | AID 686971 | actives 2% (n = 360,000);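 further: potency means the concentration at half of the fitted maximal effect; 0% = DMSO wells and -100% = cell-free medium wells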
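Viability of IDH1-knockdown HT-1080 fibrosarcoma cells was assessed by CellTiter-Glo after 48 h at 37 °C with titrated compound; concentration-effect curves were classified by fit quality and response size.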
ALOX12 inh: ALOX12 (human) lipoxygenase inhibition; P18054; purified 12hLO, xylenol orange hydroperoxide absorbance; Potency, µM (series often up to 108 µM), inactives show at the highest dose activity change, negative = inhibition, most hits filed as inhibitors; actives 1.1% (n = 580,000); AID 1671190; further: potency means the concentration at half of the fitted maximal effect
Target sequence (P18054 whole entry, looked up): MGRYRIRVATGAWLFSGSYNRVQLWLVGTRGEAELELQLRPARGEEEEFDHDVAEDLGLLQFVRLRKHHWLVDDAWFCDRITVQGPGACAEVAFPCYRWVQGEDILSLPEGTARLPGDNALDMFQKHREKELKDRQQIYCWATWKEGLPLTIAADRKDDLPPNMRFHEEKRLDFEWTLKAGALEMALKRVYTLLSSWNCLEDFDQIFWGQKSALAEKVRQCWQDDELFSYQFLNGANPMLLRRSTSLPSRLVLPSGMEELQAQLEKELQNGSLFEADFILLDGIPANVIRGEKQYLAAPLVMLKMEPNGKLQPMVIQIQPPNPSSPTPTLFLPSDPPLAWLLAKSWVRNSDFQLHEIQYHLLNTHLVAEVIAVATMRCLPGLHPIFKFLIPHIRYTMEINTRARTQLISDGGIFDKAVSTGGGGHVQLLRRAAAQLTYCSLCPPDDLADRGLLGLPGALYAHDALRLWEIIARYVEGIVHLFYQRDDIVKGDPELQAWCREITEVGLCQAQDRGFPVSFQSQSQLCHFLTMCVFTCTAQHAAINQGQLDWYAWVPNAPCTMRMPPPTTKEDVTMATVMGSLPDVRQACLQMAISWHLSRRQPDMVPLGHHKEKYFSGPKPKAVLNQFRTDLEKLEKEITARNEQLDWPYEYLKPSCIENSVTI
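Hydroperoxide product was detected by ferrous iron/xylenol orange as the 573 to 405 nm absorbance ratio. Arachidonic acid at 40 uM (final) was turned over for 30 min at room temperature by 150 nM human 12hLO, pH 7.0 Hepes buffer, after 15 min compound preincubation.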
IL1B secr inh: blocks inflammasome-driven IL-1 beta release; actives 4.7% (n = 360,000); THP-1 LPS/ATP IL-1B secretion, AlphaLISA, 16 h; hits give low values; activity change, % at 57.5 µM; in the data active means activity change below about -50%; inconclusive means mostly about -30% to -49%
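THP-1 cells pretreated 1 hr with compounds (up to 57.5 uM final), then stimulated with LPS (250 ng/mL final) plus ATP (1.25 mM final); secreted IL-1B measured by AlphaLISA after 16 hr, decreased signal indicating inhibition.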
HT1080NT lethal: kills 2HG-producing HT-1080-NT fibrosarcoma cells. Potency, µM (titrated, usually from 46.1 µM), without a hit: top-dose activity, negative = less viability, most hits filed as cytotoxic. actives 1.6% (n = 360,000). HT-1080-NT fibrosarcoma viability, CellTiter-Glo ATP luminescence, 48 h. AID 686970;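 further: NT is the 2HG producing partner of a matched IDH1 knockdown line; potency means the concentration at half of the fitted maximal effect; 0% = DMSO-treated cells and -100% = media-only wells without cells; nearly all actives have a fitted effect of over 55% in size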
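HT-1080-NT; 750 cells/well; 5% FBS RPMI; 48 h compound, 37 degrees C; CellTiter-Glo luminescence; curve fitting and curve-class assignment.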
Starred values were filed as active, the others as inactive; ? = inconclusive; . = not tested or not shown; ! = not active in a repeat; [ ] = another dose, or the depositor's remark. Unless noted, the call rests on the fitted dose curve; in most records, active means well fitted curve in the direction sought with a large enough effect; inconclusive means small, poorly fitted or top-dose-only effect, or another doubt; inactive means no such curve, though single readings can be large; an effect the other way counts as inactive or inconclusive. Unless noted, on the % scale 0 is the no-effect control and ±100 the full control effect.

SMILES	DT40 TDP1 CPT	DT40 TDP1 no CPT	HT1080 IDH1KD tx	ALOX12 inh	IL1B secr inh	HT1080NT lethal
O=C(Nc1ccc(-c2nc3ncccc3o2)cc1)c1ccc(Br)o1	?	?	-9%	?	-55*	0%
C=CCNCc1ccc(OCC)c(OCC)c1	.	.	.	2%	.	.
Cc1n(Cc2ccccc2)c2cc([N+](=O)[O-])ccc2[n+]1Cc1ccccc1	?	21µM*	1%	-7%	-14	0%
O=C(NCC1CCCO1)c1ccc2c(c1)N(Cc1ccccc1)C(=O)CS2=O (stereo not given)	15µM*	?	3%	-2%[57.4 µM]	-8	0%
Cc1ccc(NC(=O)CCc2ccc(C)o2)cc1	-15%	-6%	0%	-7%	0	9%
C/C=C/C(=O)N1c2ccc(C)cc2C(C)=CC1(C)C	?	?	0%	-4%	25	-2%
Cc1ccc(N2CCN(C(=O)c3c(C)oc4ncn(C)c(=O)c34)CC2)c(C)c1	2%	-4%	.	-19%	.	.
CCOc1ccc(C2C(C(=O)Nc3ccccc3)=C(C)Nc3nc(-c4ccccc4Cl)nn32)cc1OC (stereo not given)	?	18µM*	.	-1%	.	.
COc1ccc(C(=O)Nc2ccc3nc(C)sc3c2)cc1OC	0%	-17%	2%	4%	-58*	7%
Cc1ccc(C2c3c(-c4cc(C)ccc4O)n[nH]c3C(=O)N2Cc2ccco2)cc1 (stereo not given)	23µM*	?	.	1%	.	.
COC(=O)c1ccccc1N=Nc1c(N)n[nH]c1N	-1%	-19%	0%	153%	-60*	3%
COc1cccc(NC(=O)c2cnc(SCC(=O)N3CCOCC3)n(C)c2=O)c1	15µM*	15µM*	.	5%	.	.
Cc1ccc(NC(=O)CSc2ccccc2NC(=O)c2ccccc2Cl)cc1Cl	?	18µM*	-7%	9%	0	-7%
CCCCCCCCCC[n+]1cc(Br)cc(Br)c1	0.79µM*	0.45µM*	.	.	.	.
Cc1ccc(C2Cn3nnc(C(=O)N4CCN(C(=O)c5ccsc5)CC4)c3CO2)cc1 (stereo not given)	.	.	.	20%	.	.
CCOC(=O)C1CCCN(C(=O)Cn2nc(Cc3cccnc3)c3ccccc3c2=O)C1 (stereo not given)	8%	11%	-1%	55%	-16	0%
N/C(=N\c1nc2ccccc2o1)NC(=O)/C=C/c1ccccc1	?	18µM*	-23%	14%	-12	?
O=C(Cc1csc2ccccc12)NC1CCCCCC1	.	.	.	-33%	.	.
C=C(C)[C@@H]1CCC2(C(=O)OC)CC[C@]3(C)C(CCC4[C@@]5(C)C/C(=C\c6cccc(OC)c6OC)C(=O)C(C)(C)C5CC[C@]43C)C12 (stereo not given in full)	.	.	.	13%	.	.
O=C(Nc1cccc(S(=O)(=O)N2CCOCC2)c1)c1cn(-c2ccccc2)nc1-c1ccc(F)cc1	?	?	16%	-2%	55	15%
NC(=O)c1cccc(-c2ccc3c(n2)CN(Cc2nc4ccccc4s2)C(=O)CO3)c1	.	.	.	-25%[176 µM]	.	.
COc1cc2c(C#N)c(N3CCOCC3)nc(N)c2c(N)n1	13µM*	23µM*	?	0%	-54*	?
O=C(Cn1c(NCCO)nc2ccccc21)Nc1cccc(S(=O)(=O)N2CCCC2)c1	?	10µM*	-1%	-11%	22	-8%
Cc1ccc(NC(=O)c2cc3ccccc3o2)cc1Cl	?	?	-17%	8%	-52*	-12%
O=c1c2ccccc2sn1-c1ccc(S(=O)(=O)N2CCCC2)cc1	3.3µM*	5.2µM*	-3%[9.24 µM]	-78%	-102*	-1%
SMILES	DT40 TDP1 CPT	DT40 TDP1 no CPT	HT1080 IDH1KD tx	ALOX12 inh	IL1B secr inh	HT1080NT lethal
COc1ccc(NC(=O)NCc2nc(-c3cccc(Cl)c3)oc2C)cc1OC	.	.	.	2%	.	.
[O-][n+]1cccc2c(Br)cc(Br)c(O)c21	?	?	-7%	-22%	-62*	-6%
CCCn1c(NC(=O)c2ccccc2Br)nc2ccccc21	?	23µM*	?	14%	5	-17%
COCCN1C(=O)[C@@H]2C[C@@H](CN2Cc2ccc(OC)nc2)Oc2ccccc21	.	.	.	-5%[176 µM]	.	.
Cc1ccc(Cn2c(CN3CCC(C(=O)NCC(C)c4ccccc4)CC3)cc3ccccc32)cc1 (stereo not given)	?	26µM*	.	-21%	.	.
O=C(Cn1nnc(-c2ccc(F)cc2)n1)c1ccccc1	.	.	.	28%	.	.
CCc1nc2c(OCc3ccccc3)cccn2c1N(C)C(=O)c1ccc(OC)cc1	-23%	?	28%	?	23	?
COc1cc(OC)c(-c2nn3c(-c4n[nH]c5c4CCC5)nnc3s2)cc1OC	?	11µM*!	.	.	.	.
Cc1cccc(NC(=O)c2c([N+](=O)[O-])c(C(C)(C)C)nn2C)c1	-1%	-26%	1%	24%	19	11%
O=C(c1ccccc1F)N1CC(c2nnc(-c3ccncc3)o2)C2(CCOCC2)C1 (stereo not given)	.	.	.	24%	.	.
COc1ccc(C2=NN(c3ccccc3)C(c3ccc(OC)c(OC)c3)C2)cc1 (stereo not given)	-19%	-11%	-16%	21%	0	2%
Cc1nc2sc3c(c2c(=O)n1NC(=O)CCBr)CCCC3	18µM*	18µM*	-14%	-9%	-10	-26%
COc1ccc(C(=O)Oc2ccccc2-c2ccccc2)cc1Br	.	.	.	-5%	.	.
N#CC1=C(SCC(=O)Nc2ccccc2C(F)(F)F)NC(=O)CC1c1ccc(F)cc1 (stereo not given)	.	.	.	4%	.	.
COc1cc(C(=O)C(=O)N2CCC(Cc3ccccc3)CC2)cc2ccccc12	16µM*	23µM*	-24%	-11%	2	-18%

Bioassay records (PubChem BioAssay)
